# Screening results deposited in PubChem BioAssay by several laboratories.
# Compounds with a hit are over-represented: about 4.7% of the library has one in this group of screens.
# SKKanGAS inh: SKKanGAS growth inhibition | 300,000 compounds, 1.3% hits | AID 1662 | S. pyogenes SKKanGAS, kanamycin growth, BacTiter-Glo, 6 h | inhibition, % at 7.5 µM;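 active = mean replicate score, as percent of positive control median, at least 50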;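 also: strain carries kanamycin resistance gene driven by streptokinase promoter and grows in 40 µg/ml kanamycin; loss of luminescence reflects streptokinase promoter inhibition or plain growth inhibition; 0% = median of DMSO wells and 100% = positive control at its reference dose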
# tim23-1 inh: tim23-1 yeast growth inhibition. S. cerevisiae tim23-1 growth, BacTiter-Glo luminescence, 24 h. inhibition, % at 20 µM. 330,000 compounds, 1.3% hits. AID 463212;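 active = growth inhibition of the mutant yeast at or above 50%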;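 also: temperature-sensitive mutant grown at 25 °C; plate controls were DMSO-treated mutant yeast for no effect and medium wells lacking yeast for full effect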
# tim10-1 inh: growth inhibitors of tim10-1 mutant yeast. AID 463190. 330,000 compounds, 2.2% hits. inhibition, % at 20 µM. S. cerevisiae tim10-1 ts strain growth, BacTiter-Glo, 24 h;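 active = inhibition of at least 40%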;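 also: mutant grown at 25 °C; 0% = DMSO wells with yeast and 100% = wells holding no yeast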
# PfHsp90 yeast 2: growth inhibition of yeast expressing Plasmodium Hsp90; S. cerevisiae expressing PfHsp90, BacTiter-Glo ATP, 48 h; yeast lacking PDR1 and PDR3 efflux regulators; inhibition, % at 9.4 µM; 310,000 compounds, 0.32% hits;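 active = every replicate shows inhibition above about 80%, whatever the replicate mean, limit read from the data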;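 also: 0% = DMSO neutral controls and 100% = 20 µM radicicol positive controls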
# TIM10 inh: TIM10 yeast growth inhibition; S. cerevisiae TIM10 strain growth, BacTiter-Glo luminescence, 24 h; inhibition, % at 10 µM; 330,000 compounds, 1.4% hits; AID 463195;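 active = inhibition of 40% or more at the single tested concentration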;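 also: wild-type TIM10 isogenic control strain grown at permissive 25 °C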
# EBI2 block: EBI2 (human) antagonism | P32249 | EBI2 beta-arrestin recruitment, luminescence, 7a,25-OHC stimulated | inhibition, % at 5 µM | 360,000 compounds, 0.81% hits; in the data active = inhibition above about 38%;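 also: enzyme fragment complementation signal reports receptor beta-arrestin coupling in cells; 0% = agonist plus DMSO wells and 100% = wells without agonist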
# Target sequence (P32249 whole entry, looked up, the tested form may be a part): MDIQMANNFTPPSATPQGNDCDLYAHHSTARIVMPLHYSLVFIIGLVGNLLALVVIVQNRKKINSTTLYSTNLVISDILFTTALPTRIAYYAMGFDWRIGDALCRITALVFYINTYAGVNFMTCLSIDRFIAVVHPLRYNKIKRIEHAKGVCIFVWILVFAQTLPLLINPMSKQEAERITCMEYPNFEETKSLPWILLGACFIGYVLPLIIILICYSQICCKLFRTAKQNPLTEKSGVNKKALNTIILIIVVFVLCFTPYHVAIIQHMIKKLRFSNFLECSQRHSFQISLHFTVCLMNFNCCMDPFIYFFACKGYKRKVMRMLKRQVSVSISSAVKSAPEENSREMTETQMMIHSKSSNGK
# tim23-1 conf: tim23-1 yeast growth inhibition, confirmed; shares compounds with tim23-1 inh; S. cerevisiae tim23-1 growth, BacTiter-Glo luminescence, 24 h; inhibition, % at 20 µM; 4,400 compounds, 83% hits; AID 463218;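 active = inhibition above about 39% in either of two replicate wells at 20 µM, limit read from the data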;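 also: temperature-sensitive tim23-1 mutant grown at 25 °C; 0% = DMSO wells with yeast and 100% = medium wells without yeast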
# EBI2 conf: confirmation of human EBI2 receptor antagonists; shares compounds with EBI2 block; EBI2 beta-arrestin luminescence, 7a,25-OHC antagonism; inhibition, % at 5 µM; 2,400 compounds, 29% hits;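 active = inhibition of at least 50%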
# EBI2 ag: counter-screen for EBI2 antagonists: EBI2 agonist activity. shares compounds with EBI2 block. EBI2-expressing cells, agonist mode, luminescence, 60 min; 0% vehicle, 100% 7α,25-dihydroxycholesterol control. activation, % at 5 µM. 2,400 tested, under 10 active. AID 652000;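 active = activation of at least 50%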
# bGal counter: inhibits E. coli beta-galactosidase, counter-screen for EBI2 antagonists | shares compounds with EBI2 block | purified beta-galactosidase, luminescent Galacton Star, 15 min | inhibition, % at 5 µM | 2,400 compounds, 1% hits | AID 652176;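 active = replicate-average signal at least 3 plate SD below neutral wells, shown as high inhibition, flagging enzyme-inhibiting false positives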;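 also: 0% = DMSO wells with enzyme and 100% = wells lacking enzyme; higher means stronger loss of beta-gal luminescence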
# Active calls of the source: *; ? = inconclusive; . = no result given.
SMILES,SKKanGAS inh,tim23-1 inh,tim10-1 inh,PfHsp90 yeast 2,TIM10 inh,EBI2 block,EBI2 conf,EBI2 ag,bGal counter,others
Cn1cc(S(=O)(=O)NCc2ccc3c(c2)OCO3)c(C(F)(F)F)n1,3,-3,-15,-23,2,2,.,.,.,
Cc1nnnn1/C(=C\c1ccccc1)C(=O)OCC(=O)Nc1cccc(S(=O)(=O)N(C)C)c1,.,28,15,-1,11,1,.,.,.,
OC(COc1ccc(Cl)cc1)CN1CCC(Cc2ccccc2)CC1 (stereo not drawn),-6,-82,-35,1,-37,60*,35,-2,-10,
COc1ccccc1N1CCN(C(=O)c2cc3ccccc3[nH]2)CC1,4,52*,26,-17,24,73*,55*,2,5,tim23-1 conf=48*
Cc1ccc(C)c(Cn2c3ccccc3c3cnn(CC(=O)NCCCN4CCOCC4)c(=O)c32)c1,-5,-78,-16,-11,-54,-1,.,.,.,
O=C(NCCS(=O)(=O)c1ccc(Br)cc1)c1ccccc1,-4,14,15,2,4,-6,.,.,.,
Cc1ccc(CONC(=O)c2ccc(OC(F)F)cc2)cc1,-5,44,31,.,18,78*,71*,0,8,
CCCN1CCN(C(=O)c2cccc3c2C(=O)N(CCOC)C3)CC1,-5,96*,3,9,-4,-6,.,.,.,tim23-1 conf=14
O=C(CN1CCCC1=O)NC1(C(F)(F)F)NC(=O)N(Cc2ccccc2)C1=O (stereo not drawn),8,7,-3,-10,-7,-13,.,.,.,
CCCCC(=NCCc1c(C)[nH]c2ccc(OC)cc12)C1=C(O)CC(c2ccccc2)CC1=O (stereo not drawn),21,18,7,-5,2,51*,2,15,-12,
O=C(Nc1nc(-c2ccc(Cl)s2)cs1)c1ccco1,13,62*,21,16,29,3,.,.,.,tim23-1 conf=67*
CS(=O)(=O)Nc1ccccc1-c1ccc2nccn2c1,.,.,.,.,.,-12,.,.,.,
CCOc1ccc(NC(=O)Nc2cc(-c3ccccc3)sc2C(=O)OC)cc1,25,26,22,7,4,46*,21,-1,-17,
O=C(CN1C(=O)NC(c2ccccc2)(c2ccccc2)C1=O)c1c[nH]c2ccccc12,14,17,9,.,14,.,.,.,.,
COc1ccc(/C=c2\sc3nc(-c4ccccc4OC)nn3c2=O)c(OC)c1,18,0,18,-36,-20,30,.,.,.,
COc1cc2nc(C3CCC3)nc(N3CCN(c4ccccc4OC)CC3)c2cc1OC,?,53*,30,37,39,46*,36,2,-6,tim23-1 conf=44*
Cc1ccsc1CNC(=O)C1(C)CCN1C(=O)C(C)C (stereo not drawn),.,.,.,.,.,-6,.,.,.,
N#Cc1ccc(/C=N/NC(=S)Nc2ccc(S(=O)(=O)N3CCOCC3)cc2)cc1,9,-4,2,6,3,54*,26,-1,-2,
COc1ccc(NC(=O)c2cc3ccccc3cc2OC)cc1,18,50*,-26,-3,-19,65*,36,1,5,tim23-1 conf=36
O=C(Nc1ccccc1N1CCCCC1)c1ccc(-c2cccc(Cl)c2)o1,14,11,3,-6,14,13,.,.,.,
O=C1C=C(c2ccc3ncccc3c2)C[C@@H](c2ccc(Cl)cc2)C1,.,52*,0,-4,9,87*,75*,-1,-8,tim23-1 conf=28
CCC1CCC(c2nnc(-c3ccc(Br)cc3)o2)CC1 (stereo not drawn),1,19,19,4,22,50*,29,0,6,
CN(C(=O)c1cccc(S(=O)(=O)N2CCOCC2)c1)c1c(N)n(Cc2ccccc2)c(=O)[nH]c1=O,.,5,0,5,18,-6,.,.,.,
O=C(Nc1cc(Sc2ccccn2)cc([N+](=O)[O-])c1)c1ccc(Cl)cc1,38,2,2,-15,2,15,.,.,.,
Cc1ccc(NC(=O)c2ccc(OCc3c(C)noc3C)cc2)cc1C,.,59*,-26,22,30,53*,29,0,-1,tim23-1 conf=56*
SMILES,SKKanGAS inh,tim23-1 inh,tim10-1 inh,PfHsp90 yeast 2,TIM10 inh,EBI2 block,EBI2 conf,EBI2 ag,bGal counter,others
O=C(/C=C1\NC2(CCCC2)Cc2ccccc21)N1CCOCC1,1,21,30,4,18,-17,.,.,.,
C=C1[C@@H](OC(C)=O)C=C[C@@]2(C)C=CC(=O)[C@@](C)(OC(C)=O)[C@@H]2[C@@H](OC(C)=O)[C@]2(O)[C@@H](C)C(=O)O[C@H]2[C@H]1Cl,.,.,.,.,.,-10,.,.,.,
Cc1cc(C)cc(C(=O)NCC(=O)N2CCN(C(c3ccccc3)c3ccccc3)CC2)c1,16,1,9,-12,18,-5,.,.,.,
C1=C(c2ccccc2)Nc2ccccc2N=C1c1ccccc1,11,29,12,4,10,7,.,.,.,
CCCCc1ccc(NC(=O)CSc2nc(=O)n(CCN(C)C)c3c2CCC3)cc1,-4,3,3,-1,3,3,.,.,.,
CC(NCCS(=O)(=O)c1ccc(Cl)cc1)c1cccc(Cl)c1 (stereo not drawn),1,12,15,-1,18,74*,38,0,4,
S=C(c1ccc2c(c1)OCO2)N1CCN(c2cccc(Cl)c2)CC1,.,.,.,-5,.,4,.,.,.,
O=C(NCCCn1ccnc1)c1ccc(Cl)c(S(=O)(=O)N2CCOCC2)c1,-5,-8,-5,-7,-10,-3,.,.,.,
CSc1nc2ccccc2c(=O)n1C1CCOC(C)(C)C1 (stereo not drawn),3,13,-8,-10,-4,5,.,.,.,
CCOc1ccc(CCNC(=O)CCC(=O)N2CCOc3ccccc32)cc1OCC,-6,9,0,-2,-8,2,.,.,.,
COc1cccc(C(=O)c2c(-c3ccccc3)ncc3cc(OC)c(OC)cc23)c1,.,54*,21,-4,-13,85*,56*,0,-14,tim23-1 conf=33
C/C(=N\NC(=O)c1cccc(Br)c1)c1ccccn1,110*,52*,30,-13,29,67*,82*,-2,9,tim23-1 conf=37
COc1cccc(/C=N/Nc2nccnc2Cl)c1O,-9,67*,39,20,17,9,.,.,.,tim23-1 conf=61*
